High-throughput results deposited in PubChem by National Center for Advancing Translational Sciences (NCATS).
Many of the other results were omitted from the sample, so hits are more common in it than they were.
Tb PYK inh: inhibitors of Trypanosoma brucei pyruvate kinase. Q57TT1. TbPYK enzyme, Kinase-Glo Plus ATP luminescence, 45 min. Potency, µM (doses to about 76.8 µM), actives largely listed as inhibitors. 410,000 compounds, 0.12% hits. AID 624173; also: nearly all actives have a fitted effect of over 50% in size
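T. brucei PYK with substrate was exposed to pin-transferred compounds across a concentration series, then started with 130 uM ADP (final). After 45 min at room temperature, Kinase-Glo Plus luminescence was read, normalized and curve-fitted.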
Cycloheximide cs: affects cycloheximide protein synthesis inhibition readout, counter-screen; cell reporter, cycloheximide protein synthesis inhibition counterscreen; max response, %; 300,000 compounds, 12% hits; in the data active = max response mostly above about 13%, no sharp cut-off; inactive = mostly below about 14%; also: read at 38.3 µM for the half of the compounds with a filed dose
LmPK inh: LmPK (Leishmania mexicana) enzyme inhibition; AID 1721; Q27686; Potency, µM (highest dose often 57.5 µM), usual class: inhibitors; purified LmPK, Kinase-Glo ATP luminescence, 1 h; 290,000 compounds, 0.37% hits
Target sequence (Q27686 whole entry, looked up): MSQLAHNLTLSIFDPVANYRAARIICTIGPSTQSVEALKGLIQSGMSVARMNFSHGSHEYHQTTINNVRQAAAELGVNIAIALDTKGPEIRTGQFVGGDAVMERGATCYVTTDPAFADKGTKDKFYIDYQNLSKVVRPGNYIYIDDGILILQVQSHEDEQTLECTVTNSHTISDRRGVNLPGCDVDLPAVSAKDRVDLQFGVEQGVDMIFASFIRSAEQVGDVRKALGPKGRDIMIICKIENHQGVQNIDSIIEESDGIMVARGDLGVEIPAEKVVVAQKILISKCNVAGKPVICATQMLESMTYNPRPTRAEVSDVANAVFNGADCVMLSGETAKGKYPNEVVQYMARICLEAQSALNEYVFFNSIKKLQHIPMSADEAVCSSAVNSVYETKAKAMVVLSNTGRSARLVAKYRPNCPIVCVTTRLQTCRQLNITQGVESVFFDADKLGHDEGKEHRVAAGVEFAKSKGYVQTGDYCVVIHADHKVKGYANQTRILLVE
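0.1 nM LmPK, 0.5 mM PEP, 0.1 mM ADP; 50 mM imidazole pH 7.2, 7 mM MgCl2, 50 mM KCl; 1 h RT. Kinase-Glo luminescence readout, normalized to no-enzyme (full inhibition) and uninhibited wells.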
RE007 growth inh: less growth of the S. pombe RE007 Vpr strain; S. pombe RE007 Vpr strain, BacTiter-Glo ATP luminescence, 24 h; Potency, µM (highest dose often 92.2 µM), hits mostly inhibitors; 360,000 compounds, 0.21% hits; AID 651644; active = well fitted falling curve with a large enough effect; inconclusive = small, poorly fitted or top-dose-only effect; inactive = no such curve, though single readings can be large or run the other way; also: nearly all actives have a fitted effect of over 50% in size
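Fission yeast strain RE007, carrying one chromosomally integrated HIV-1 vpr copy, was seeded at OD 0.01 in PMG+AL medium with 23 nL pinned compound. After 24 h at 30 °C and 99% humidity, viability was read by BacTiter-Glo luminescence.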
FBPA Giardia inh: inhibitors of Giardia lamblia fructose-1,6-bisphosphate aldolase. A8B2U2. purified Giardia FBPA. Potency, µM (series often up to 59.6 µM), hits mostly inhibitors. 290,000 compounds, 0.71% hits. AID 2451; also: nearly all actives have a fitted effect of over 55% in size
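Giardia FBPA (40 nM reagent) was preincubated 10 min at RT with compound (up to 57.5 uM final), then substrate plus GAPDH/TPI/NAD/arsenate coupling system with diaphorase/resazurin was added; resorufin fluorescence (525/598 nm) was read after 20 min.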
Shiga inhibitor: Shiga toxin inhibition; Vero cells, Shiga toxin protein synthesis inhibition reporter; inhibition, % at 38.7 µM; 290,000 compounds, 9.2% hits; AID 2315; in the data active = inhibition mostly above about 28%, no sharp cut-off; inactive = mostly below about 43%
A number is an active result; . = inactive; ? = inconclusive; / = not tested or not shown; + = active, no number; [ ] = another dose, or the depositor's remark. Unless noted, calls follow the shape of the dose curve; as a rule, active = well fitted curve in the direction sought with a large enough effect; inconclusive = small, poorly fitted or top-dose-only effect, or another doubt; inactive = no such curve, though single readings can be large; an effect the other way counts as inactive or inconclusive.

SMILES	Tb PYK inh	Cycloheximide cs	LmPK inh	RE007 growth inh	FBPA Giardia inh	Shiga inhibitor
O=C(Nc1cc(F)ccc1F)C1CCN(C(=O)c2cnn(-c3ccccc3)c2-n2cccc2)CC1	.	/	/	/	/	/
C[C@@H]1NC(=O)/C(=C\c2ccccc2Br)NC1=O	.	.	.	.	.	.
CSc1ccccc1NC(=O)c1noc2c1CCC2	.	38.0	.	?	?	99.7
N#Cc1ccccc1CSc1nnc(-c2ccncc2)o1	.	34	.	.	.	49
CCCCC1(C(=O)OCC)CC(CSC(=N)N)OC1=O (stereo unspecified)	.	.	.	.	.	.
NC(=O)c1ccc(NC(=O)C2CCN(S(=O)(=O)Cc3ccccc3)CC2)cc1	.	/	/	/	/	/
O=C(N/N=C/c1ccc(-c2cccc(C(F)(F)F)c2)o1)c1ccccc1Br	.	11	.	.	.	74
O=C(Nc1cccnc1)Nc1ccccc1Cl	.	26	.	.	.	.
C=CCN(CC(O)c1cccc([N+](=O)[O-])c1)C(C)CCc1ccccc1 (stereo unspecified)	.	.	.	.	.	.
COc1ccc(C(=O)Nc2nnc(-c3ccco3)s2)cc1	.	36.7	?	.	.	71.8
O=C(Nc1cccc(Cl)c1)c1ccc2nc(CCc3ccccc3)oc2c1	.	/	/	/	/	/
Cc1noc(C)c1-c1ccc2ncnc(N(C)Cc3ccco3)c2c1	/	/	/	/	.	/
O=C(NCC1CCCO1)c1cc2cc(Cl)ccc2[nH]1 (stereo unspecified)	.	33	.	.	.	43
Cc1c(Cl)cccc1NC(=O)c1ncn(-c2ccccc2)n1	.	/	/	/	/	/
CCOC(=O)CCc1c(C)nc(SCC(=O)O)c(C#N)c1C	32µM	.	.	.	.	.
O=C(c1cccc(C(F)(F)F)c1)C1CCCN(C(=O)C2CCOCC2)C1 (stereo unspecified)	.	14	.	.	/	.
COc1ccc(NC(=O)CCc2c(C)nc3c(c2C)c(=O)n(C)c(=O)n3C)cc1OC	.	/	/	/	/	/
CC(C)CN=c1cc(-c2ccccc2)oc2ccc(Cl)cc12	.	35	.	.	.	.
CCN1CCN(C2=C(NS(=O)(=O)c3ccc(C)cc3)C(=O)c3ccccc3C2=O)CC1	.	23.1	.	.	/	.
CN(CC(=O)Nc1ccc(F)cc1)C(=O)Cn1cnc2ccc([N+](=O)[O-])cc2c1=O	.	/	/	.	/	/
CCCCNCC#CCOc1cc(C)ccc1C(C)C	.	.	.	.	?	.
CCc1cccc(NC(c2nnc(-c3ccccc3)o2)c2ccc(F)cc2Cl)c1 (stereo unspecified)	.	/	/	/	/	/
CCC(=O)Nc1cccc(C(=O)c2ccccc2)c1	.	10.6	.	.	.	.
Cc1ccc(NC(=O)CCCNC(=O)c2ccc(Cl)cc2)nc1	.	29.3	.	.	/	62.6
CC1CN(S(=O)(=O)c2cc(C(=O)N(C)Cc3cccs3)ccc2Cl)CC(C)O1 (stereo unspecified)	.	/	/	.	/	/
SMILES	Tb PYK inh	Cycloheximide cs	LmPK inh	RE007 growth inh	FBPA Giardia inh	Shiga inhibitor
O=C1CC(N2CCCCCC2)C(=O)N1c1ccc2c(c1)OCO2 (stereo unspecified)	.	.	.	6.3µM	.	.
CC1(C(=O)O)CCCN1C(=O)c1cccc(OC(F)(F)F)c1 (stereo unspecified)	.	/	/	.	/	/
COc1ccc(-c2cc(C(C)=O)c(C)n2CCC(=O)Nc2cccc(C)c2C)cc1	.[15.4 µM]	/	/	/	/	/
O=C(CSC1CCCCC1)Nc1ccccc1Br	.	12.6	.	.	.	90.1
O=C(NCC1CCCO1)Nc1cccc(Cl)c1 (stereo unspecified)	.	17.0	.	.	.	26.8
Cn1c(C(=O)NCc2cccc(Cl)c2)cc2oc3ccccc3c21	.	/	/	/	/	/
Cc1cccc(-c2c3c(=O)n(C)c(=O)n(C)c3cn2-c2ccccc2O)c1	.	.	.	.	13µM	.
O=C(NC(=S)Nc1ccc2cn[nH]c2c1)c1ccccc1	.	40.9	.	.	?	78.7
CCCC(=O)N1N=C(c2ccccc2)CC1c1cn(C)c2ccccc12 (stereo unspecified)	.	27	.	.	.	.
Cc1ccc(-c2nc3c4ccccc4n(CC(=O)N4CCN(c5ccccc5F)CC4)c(=O)n3n2)cc1	.	/	/	/	/	/
O=C(N/N=C/c1ccc(N2CCOCC2)cc1)c1ccncc1	.	/	/	.	/	/
CCC(=O)Nc1ccc(C(=O)CSc2nc3ccccc3[nH]2)cc1	.	.	.	.	.	.
CCOC(=O)c1cc(C#N)c(SCC(=O)Nc2ccc(C(C)=O)cc2)[nH]c1=O	.	17	.	.	.	47
COc1ccc(/C=C2\SC(=S)N(CCC(=O)N3CCCCC3)C2=O)cc1	.	.	.	.	.	.
CC(C)c1ccc(NC(=O)Cn2cc(S(=O)(=O)Cc3ccccc3Cl)c3ccccc32)cc1	.[15.4 µM]	/	/	/	/	/
COc1cc(NC(=O)CCn2nc(C)c(S(=O)(=O)N3CCCCC3)c2C)cc(OC)c1OC	.	/	/	/	/	/
COc1ccc(NC(=O)c2cc(-c3cccs3)on2)cc1	.	29	.	.	.	73
Cc1cccc2nc3ccccc3nc12	.	17	.	?	.	.
S=C(Nc1ccccc1)Nc1ccc2cn[nH]c2c1	.	46.1	.	.	?	55.1
CC(=O)Nc1ccc(CCc2nc3ccccc3[nH]2)cc1	.	.	.	.	.	.
Cc1onc(-c2ccccc2)c1C(=O)Nc1ccc2c(c1)OCO2	.	.	.	.	.	.
CCc1ccc2oc(-c3ccc(C)c(NC(=O)c4ccc(C#N)cc4F)c3)nc2c1	.	/	/	/	/	/
Cc1cc(-c2nc(-c3ccc(C(C)(C)C)cc3)no2)no1	.	39.5	.	.	.	53.4
CC(C)C[C@@H](NC(=O)[C@@H](COC(C)(C)C)NC(=O)[C@H](Cc1ccc(O)cc1)NC(=O)[C@@H](CO)NC(=O)[C@@H](Cc1c[nH]c2ccccc12)NC(=O)[C@@H](Cc1cnc[nH]1)NC(=O)[C@@H]1CCC(=O)N1)C(=O)N[C@H](CCCN=C(N)N)C(=O)N1CCC[C@H]1C(=O)NNC(N)=O	.	/	/	/	/	/
O=C(CNC(=S)NC(=O)c1ccco1)c1ccccc1	.	37.5	.	.	.	74.9
COc1cccc(C(=O)NNC(=O)Cc2csc(N)n2)c1	.	.	.	.	.	.
